# TSHR antagonist = human thyrotropin receptor antagonism. P16473. TSHR-expressing cells, TSH-stimulated cAMP HTRF, 2 h; hits give low values. activity change, negative = inhibition, % at 11.5 µM. hit rate 0.2% among 330,000. AID 504810;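 active means activity change below a set negative limit, meaning inhibition stronger than a set level, cut at about -70% in these data; inconclusive means activity change between two set negative limits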; further: on the % scale 0 is the no-effect control and ±100 the full control effect
#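 Inhibition of cAMP made by TSHR-expressing cells under TSH stimulation (4nM final, EC80; 2 h, 37 deg C) is quantified with a one-step lysis HTRF kit, anti-cAMP cryptate versus cAMP-d2.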
# gsp ag = gsp mutant agonism | AID 624287 | Potency, µM (titrated, usually from 76.9 µM), for the others: top-dose activation (cAMP increase), usual class: activators | gsp mutant cells, cAMP HTRF, 30 min | hit rate 0.13% among 340,000; active means well fitted activation curve with a large enough effect; inconclusive means small, poorly fitted or top-dose-only effect, or another doubt; inactive means no such curve, though single readings can be large or run the other way; cell line not stated here;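 further: phosphodiesterase inhibitor Ro 20-1724 added with compounds to block cAMP breakdown; potency means the concentration at half of the fitted maximal effect; nearly all actives have a fitted effect of over 60% in size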
#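 Cells stably selected in G418 were plated at 2000/well, grown 16-24 hr, then given compounds in DMSO with the PDE inhibitor […] (300 uM solution added) for 30 min at 37C; cAMP was read by HTRF.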
# gsp antagonist = antagonists of gsp mutant (McCune-Albright syndrome); Potency, µM (series often up to 76.9 µM), for the others: top-dose activity change, negative = inhibition, most hits filed as inhibitors; gsp-mutant cells, cAMP HTRF, 30 min; hit rate 0.4% among 340,000; calls by dose curve; cell line not stated here;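 further: intracellular cAMP measured with PDE inhibitor Ro 20-1724 present during compound exposure; potency means the concentration at half of the fitted maximal effect; on the % scale 0 is the no-effect control and ±100 the full control effect; nearly all actives have a fitted effect of over 65% in size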
#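 Cells in G418 medium, seeded 16-24 h, 37C; buffer exchange to DPBS + 1 mM CaCl2, 0.5 mM MgCl2, 0.05% BSA; cpds in DMSO + […] (300 uM stock), 30 min 37C; HTRF cAMP detection.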
# S-ASM inh = human S-ASM enzyme inhibition. AID 504937. P17405. placental ASM, HMU-PC fluorogenic substrate, 60 min. Potency, µM (highest dose often 57.5 µM), for the others: at the top dose activity change, negative = inhibition, most hits filed as inhibitors. hit rate 0.006% among 340,000; active means well fitted inhibition curve with a large enough effect; inconclusive means small, poorly fitted or top-dose-only effect; inactive means no such curve, though single readings can be large or run the other way; further: potency means the concentration at half of the fitted maximal effect
# Target sequence (P17405 47-631 limits assumed): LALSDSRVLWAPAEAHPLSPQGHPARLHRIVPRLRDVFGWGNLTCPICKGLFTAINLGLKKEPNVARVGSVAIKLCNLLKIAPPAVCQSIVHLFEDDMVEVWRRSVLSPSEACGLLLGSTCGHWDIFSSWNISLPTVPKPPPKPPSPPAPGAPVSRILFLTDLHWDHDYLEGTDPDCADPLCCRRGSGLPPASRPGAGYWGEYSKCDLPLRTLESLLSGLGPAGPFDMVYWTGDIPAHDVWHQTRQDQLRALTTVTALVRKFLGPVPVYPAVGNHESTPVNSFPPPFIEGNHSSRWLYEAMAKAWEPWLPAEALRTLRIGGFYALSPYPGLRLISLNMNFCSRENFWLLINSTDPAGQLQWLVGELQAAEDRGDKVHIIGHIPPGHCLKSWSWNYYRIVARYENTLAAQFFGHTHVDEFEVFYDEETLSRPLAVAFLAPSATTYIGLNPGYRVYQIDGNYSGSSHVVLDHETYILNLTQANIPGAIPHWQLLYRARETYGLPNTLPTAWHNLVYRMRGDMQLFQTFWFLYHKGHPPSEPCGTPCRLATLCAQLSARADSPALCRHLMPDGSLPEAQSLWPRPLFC
#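 Steps: dispense placental human ASM, pin compound, wait 10 min at room temperature, add HMU-PC0 substrate at 9 uM final, incubate 60 min at 37 °C, add stop solution raising pH to 10, read fluorescence.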
# * marks the source's active call; other numbers are inactive results; u = inconclusive; x = no result given; [ ] = remark or other dose. Hits are enriched below; roughly 0.63% of the tested compounds scored in any of these assays.
SMILES,TSHR antagonist,gsp ag,gsp antagonist,S-ASM inh
Cc1ccc(S(=O)(=O)Nc2ccccc2N(C)S(=O)(=O)c2ccc(C)cc2)cc1,-75.0*,x,-9.1%,-1.7%
CC(C)OCCCNc1nc(-c2ccccc2)nc2ccccc12,6.2,9.8%,u,-2.4%
O=C(COc1c(Br)cc(Br)c2cccnc12)N1CCc2ccccc2C1,-7.5,u,-11.6%,-1.7%
COc1cc2c(cc1OC)C1(CCCC1)CNC2c1cccc([N+](=O)[O-])c1 (stereo unspecified),-9.5,-0.5%[15.4 µM],-2.2%,4.4%
COc1ccc(CN2C(=O)c3cccnc3C2=O)cc1S(=O)(=O)NC1CCCCC1C (stereo unspecified),20.3,u,8.9%,0.4%
COc1ccccc1NC(=S)NC1CCCCCCCCCCC1,-19.3,2.5%,-3.8%,-13.1%
COc1ccc(C2/C(=C(\O)c3ccc4c(c3)OCCO4)C(=O)C(=O)N2Cc2cccnc2)cc1 (stereo unspecified),-36.9,u,2.9%,-1.4%
CC(C)(C)C(=O)Nc1nnc(SCC(=O)NC2CC2)s1,-6.9,-0.5%[15.4 µM],6.3%,4.6%
CN(C)S(=O)(=O)N1CCN(c2ccnc3cc(Cl)ccc23)CC1,-120.2*,18.2%,u,-2.1%
COC(=O)c1ccccc1S(=O)(=O)Oc1ccc(-c2ccc(C(=O)O)cc2)cc1,-8.5,2.1%[15.4 µM],28.2µM*,-1.0%
CCCC(=O)NC1=C(Cl)C(=O)c2ccccc2C1=O,x,-2.0%,44.7µM*,-0.1%
Cc1ccc(NC(=O)CSc2ncnc3ccccc23)cc1S(=O)(=O)N1CCCCC1,u,-13.0%[15.4 µM],u,-1.5%
COc1cc([N+](=O)[O-])ccc1NC(=O)NCc1cccnc1,-76.4*,13.7%,5.0%,-1.1%
O=C(O)c1ccccc1N/N=C/C1=C(N2CCOCC2)C(=C\c2ccccc2)/CC1,-3.9,-7.7%[15.4 µM],-32.8%,17.0%
COc1ccc(/C=N/NC(=O)c2ccccc2OCc2ccccc2)c(OC)c1,9.3,-20.9%[15.4 µM],u,-1.2%
O=C(O)C1CC(=O)N(Cc2ccc3c(c2)OCO3)C1 (stereo unspecified),-2.6,1.2%,8.9%,6.2%
Cc1ccc2c(c1)C(=O)CC(c1ccccc1)S2 (stereo unspecified),x,-16.4%,-9.2%,22.3%
COc1ccc(N2C(=O)C3CCCN3C2c2cccc(Br)c2)cc1 (stereo unspecified),8.3,-47.1%,-0.9%,-4.3%
Brc1ccc(-c2csc(N3CCCCC3)n2)cc1,-15.2,x,x,x
CCC(C)N=CC1=C(O)CC(c2ccccc2)CC1=O (stereo unspecified),2.6,-0.3%,20.3%,-3.0%
COc1ccc(OC)c(NC(=O)CN2CCC(C(=O)c3ccc(C)cc3)CC2)c1,6.0,14.8%,28.2µM*,-5.2%
C#CCOc1ccccc1/C=N/NC(=O)c1ccccc1OCc1ccccc1,-7.7,0.3%,12.6µM*,-1.0%
COc1ccc(NC(=O)NCc2cccnc2)c(OC)c1,-2.4,u,u,-1.2%
O=C1CC(NCc2ccc3c(c2)OCO3)C(=O)N1Cc1ccc2c(c1)OCO2 (stereo unspecified),0.0,-5.6%,28.2µM*,-0.6%
COc1ccccc1CCNC(=O)CCn1c(=O)c2cccn2c2ccc(F)cc21,-7.2,u,-6.4%,-0.7%
Cc1ccc(S(=O)(=O)CCC(=O)NCCN2C(=O)S/C(=C\c3ccccc3)C2=O)cc1,-3.0,3.5%,50.1µM*,-3.2%
COc1cccc(CNC(=O)CCCC(=O)NC(C)CCc2ccccc2)c1 (stereo unspecified),-129.9*,-41.0%,-1.6%,5.0%
CSc1nnc(NC(=O)c2nc(S(=O)(=O)Cc3ccccc3)ncc2Cl)s1,-38.0,-10.2%[15.4 µM],31.6µM*,-3.3%
CCn1c(SCc2cccc(OC)c2)nc2ccccc2c1=O,-16.3,-0.5%[15.4 µM],-15.7%,-26.4%
COc1cc(/C=C2/SC(N)=NC2=O)ccc1Oc1ccc([N+](=O)[O-])cc1[N+](=O)[O-],-12.6,-0.8%[15.4 µM],5.5%,0.1%

# Assay outcomes deposited in PubChem by National Center for Advancing Translational Sciences (NCATS).
